The supplement of paper PMC10849652
About 7,900 targets were measured; listed, in parts, are those with a hit and a random draw of the rest. About 0.6% of all pairs of compound and target were hits. A number with no mark means an inactive call.

compound: CS(=O)(=O)c1ccc(-c2cnc(N)c(C(=O)Nc3ccccc3)n2)cc1; test: log2 fold change, soluble protein after heating vs DMSO (PISA); higher = thermal stabilisation; K562 cells, 10 uM, 30 min; active = over 0.2 and 3.5 SD of the protein, either way, in both replicates (recomputed)
Method in brief: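 Values are thermal stability changes relative to control samples and are taken from duplicates. They are stated as log2 fold changes. Before quantification by TMTpro 16plex LC-MS/MS with equalised channel sums, K562 cells at 2×10^6 cells/mL were treated with 10 μM compound for 30 min, heated in aliquots for 3 min across 48°C-58°C, pooled, extracted in PBS with 0.5% NP-40 at 4°C, and centrifuged at 21,000xg for 90 min to give the soluble supernatant.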

Chain of UniProt Q9NXV6 (Q9NXV6 whole entry, looked up): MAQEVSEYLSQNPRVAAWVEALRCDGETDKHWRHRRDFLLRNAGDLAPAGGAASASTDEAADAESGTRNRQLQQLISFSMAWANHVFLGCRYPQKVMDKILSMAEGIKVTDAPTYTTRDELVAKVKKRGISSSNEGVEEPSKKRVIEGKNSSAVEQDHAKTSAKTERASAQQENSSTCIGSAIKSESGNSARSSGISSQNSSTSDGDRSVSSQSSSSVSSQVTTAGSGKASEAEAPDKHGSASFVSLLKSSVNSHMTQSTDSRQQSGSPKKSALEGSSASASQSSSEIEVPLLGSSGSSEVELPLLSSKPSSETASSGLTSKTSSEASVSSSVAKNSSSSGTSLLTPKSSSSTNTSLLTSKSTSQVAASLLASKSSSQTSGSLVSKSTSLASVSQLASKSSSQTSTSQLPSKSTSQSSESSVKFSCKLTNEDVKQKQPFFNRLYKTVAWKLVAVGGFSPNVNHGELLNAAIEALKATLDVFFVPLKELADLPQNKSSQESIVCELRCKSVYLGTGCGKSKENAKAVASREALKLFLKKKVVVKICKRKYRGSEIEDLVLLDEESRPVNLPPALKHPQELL
Chain of UniProt Q9BT78 (Q9BT78 whole entry, looked up): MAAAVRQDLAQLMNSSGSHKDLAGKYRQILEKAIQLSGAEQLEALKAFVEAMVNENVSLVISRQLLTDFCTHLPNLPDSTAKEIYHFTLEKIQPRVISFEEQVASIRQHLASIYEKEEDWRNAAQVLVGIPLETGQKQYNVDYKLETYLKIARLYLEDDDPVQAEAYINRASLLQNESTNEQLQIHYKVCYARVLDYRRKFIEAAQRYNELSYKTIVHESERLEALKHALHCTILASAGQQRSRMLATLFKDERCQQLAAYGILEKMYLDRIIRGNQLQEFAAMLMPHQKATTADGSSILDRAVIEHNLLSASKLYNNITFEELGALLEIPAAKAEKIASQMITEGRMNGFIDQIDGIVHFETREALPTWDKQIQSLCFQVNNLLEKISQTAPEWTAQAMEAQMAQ
Chain of UniProt P83916 (P83916 whole entry, looked up): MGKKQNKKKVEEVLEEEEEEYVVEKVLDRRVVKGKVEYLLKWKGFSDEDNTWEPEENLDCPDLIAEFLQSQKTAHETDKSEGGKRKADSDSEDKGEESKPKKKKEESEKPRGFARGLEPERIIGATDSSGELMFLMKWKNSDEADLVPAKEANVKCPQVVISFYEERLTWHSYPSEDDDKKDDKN
Chain of UniProt P19397 (P19397 whole entry, looked up): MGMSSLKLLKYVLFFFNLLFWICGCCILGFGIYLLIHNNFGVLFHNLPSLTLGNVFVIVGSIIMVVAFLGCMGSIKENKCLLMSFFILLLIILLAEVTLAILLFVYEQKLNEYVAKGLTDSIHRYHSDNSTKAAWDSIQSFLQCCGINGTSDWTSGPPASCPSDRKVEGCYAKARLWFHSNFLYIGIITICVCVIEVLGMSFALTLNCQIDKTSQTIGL
Chain of UniProt Q96KP4 (Q96KP4 whole entry, looked up): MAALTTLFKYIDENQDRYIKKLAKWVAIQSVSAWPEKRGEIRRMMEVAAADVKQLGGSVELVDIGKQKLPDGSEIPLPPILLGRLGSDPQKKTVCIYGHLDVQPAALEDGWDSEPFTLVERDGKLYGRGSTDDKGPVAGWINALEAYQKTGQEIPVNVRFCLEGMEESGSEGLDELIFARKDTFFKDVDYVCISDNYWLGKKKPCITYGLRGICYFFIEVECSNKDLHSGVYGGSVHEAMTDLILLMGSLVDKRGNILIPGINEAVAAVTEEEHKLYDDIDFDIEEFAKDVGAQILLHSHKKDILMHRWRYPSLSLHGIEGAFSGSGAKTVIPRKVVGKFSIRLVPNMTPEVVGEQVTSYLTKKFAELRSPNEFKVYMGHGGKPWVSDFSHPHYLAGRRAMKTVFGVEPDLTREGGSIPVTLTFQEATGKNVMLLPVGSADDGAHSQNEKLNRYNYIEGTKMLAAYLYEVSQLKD
Chain of UniProt P21964 (P21964 whole entry, looked up): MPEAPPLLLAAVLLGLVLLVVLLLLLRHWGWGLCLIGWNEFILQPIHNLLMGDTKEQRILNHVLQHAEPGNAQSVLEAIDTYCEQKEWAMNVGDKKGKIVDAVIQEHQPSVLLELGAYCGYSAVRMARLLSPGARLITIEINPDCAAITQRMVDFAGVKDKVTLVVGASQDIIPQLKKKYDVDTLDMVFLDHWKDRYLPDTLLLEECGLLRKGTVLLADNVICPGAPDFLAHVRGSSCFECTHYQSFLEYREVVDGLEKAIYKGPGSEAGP
Chain of UniProt Q99627 (Q99627 whole entry, looked up): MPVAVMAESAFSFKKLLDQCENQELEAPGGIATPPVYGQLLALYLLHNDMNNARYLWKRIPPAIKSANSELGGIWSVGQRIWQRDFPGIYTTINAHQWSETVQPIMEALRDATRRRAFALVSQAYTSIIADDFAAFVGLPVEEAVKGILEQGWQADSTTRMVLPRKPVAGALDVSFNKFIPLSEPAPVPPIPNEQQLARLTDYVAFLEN
Chain of UniProt P48729 (P48729 whole entry, looked up): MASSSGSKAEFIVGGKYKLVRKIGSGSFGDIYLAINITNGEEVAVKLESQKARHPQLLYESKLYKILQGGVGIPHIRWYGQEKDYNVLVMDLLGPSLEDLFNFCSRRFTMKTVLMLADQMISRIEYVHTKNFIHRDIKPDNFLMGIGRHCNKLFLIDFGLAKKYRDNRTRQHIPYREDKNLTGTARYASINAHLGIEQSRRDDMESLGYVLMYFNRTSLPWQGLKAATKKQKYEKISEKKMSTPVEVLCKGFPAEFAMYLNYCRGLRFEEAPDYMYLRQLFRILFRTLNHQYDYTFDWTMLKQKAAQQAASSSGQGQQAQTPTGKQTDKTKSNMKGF
Chain of UniProt Q00534 (Q00534 whole entry, looked up): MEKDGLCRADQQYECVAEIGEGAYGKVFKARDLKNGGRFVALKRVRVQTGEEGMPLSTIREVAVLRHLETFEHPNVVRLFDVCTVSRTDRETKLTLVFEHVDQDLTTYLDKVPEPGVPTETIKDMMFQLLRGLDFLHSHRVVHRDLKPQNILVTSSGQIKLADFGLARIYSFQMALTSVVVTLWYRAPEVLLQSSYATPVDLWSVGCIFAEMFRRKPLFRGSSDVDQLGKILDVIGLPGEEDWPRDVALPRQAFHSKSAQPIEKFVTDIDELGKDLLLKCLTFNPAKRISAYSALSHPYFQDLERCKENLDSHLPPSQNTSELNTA
Chain of UniProt O95319 (O95319 whole entry, looked up): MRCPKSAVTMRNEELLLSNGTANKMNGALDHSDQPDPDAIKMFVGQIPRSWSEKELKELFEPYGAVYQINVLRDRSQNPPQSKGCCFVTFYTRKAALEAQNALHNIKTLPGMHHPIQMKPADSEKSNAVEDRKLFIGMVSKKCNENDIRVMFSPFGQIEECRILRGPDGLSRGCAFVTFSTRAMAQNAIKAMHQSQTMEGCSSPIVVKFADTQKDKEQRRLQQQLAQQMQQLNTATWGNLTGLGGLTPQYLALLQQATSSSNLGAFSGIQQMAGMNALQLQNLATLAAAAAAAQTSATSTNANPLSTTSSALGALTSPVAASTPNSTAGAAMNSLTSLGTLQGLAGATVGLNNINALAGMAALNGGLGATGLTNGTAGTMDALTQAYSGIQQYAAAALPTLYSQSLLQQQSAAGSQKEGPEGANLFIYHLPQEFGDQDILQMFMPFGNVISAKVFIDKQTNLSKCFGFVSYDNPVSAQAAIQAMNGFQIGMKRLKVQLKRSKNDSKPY
Chain of UniProt O75153 (O75153 whole entry, looked up): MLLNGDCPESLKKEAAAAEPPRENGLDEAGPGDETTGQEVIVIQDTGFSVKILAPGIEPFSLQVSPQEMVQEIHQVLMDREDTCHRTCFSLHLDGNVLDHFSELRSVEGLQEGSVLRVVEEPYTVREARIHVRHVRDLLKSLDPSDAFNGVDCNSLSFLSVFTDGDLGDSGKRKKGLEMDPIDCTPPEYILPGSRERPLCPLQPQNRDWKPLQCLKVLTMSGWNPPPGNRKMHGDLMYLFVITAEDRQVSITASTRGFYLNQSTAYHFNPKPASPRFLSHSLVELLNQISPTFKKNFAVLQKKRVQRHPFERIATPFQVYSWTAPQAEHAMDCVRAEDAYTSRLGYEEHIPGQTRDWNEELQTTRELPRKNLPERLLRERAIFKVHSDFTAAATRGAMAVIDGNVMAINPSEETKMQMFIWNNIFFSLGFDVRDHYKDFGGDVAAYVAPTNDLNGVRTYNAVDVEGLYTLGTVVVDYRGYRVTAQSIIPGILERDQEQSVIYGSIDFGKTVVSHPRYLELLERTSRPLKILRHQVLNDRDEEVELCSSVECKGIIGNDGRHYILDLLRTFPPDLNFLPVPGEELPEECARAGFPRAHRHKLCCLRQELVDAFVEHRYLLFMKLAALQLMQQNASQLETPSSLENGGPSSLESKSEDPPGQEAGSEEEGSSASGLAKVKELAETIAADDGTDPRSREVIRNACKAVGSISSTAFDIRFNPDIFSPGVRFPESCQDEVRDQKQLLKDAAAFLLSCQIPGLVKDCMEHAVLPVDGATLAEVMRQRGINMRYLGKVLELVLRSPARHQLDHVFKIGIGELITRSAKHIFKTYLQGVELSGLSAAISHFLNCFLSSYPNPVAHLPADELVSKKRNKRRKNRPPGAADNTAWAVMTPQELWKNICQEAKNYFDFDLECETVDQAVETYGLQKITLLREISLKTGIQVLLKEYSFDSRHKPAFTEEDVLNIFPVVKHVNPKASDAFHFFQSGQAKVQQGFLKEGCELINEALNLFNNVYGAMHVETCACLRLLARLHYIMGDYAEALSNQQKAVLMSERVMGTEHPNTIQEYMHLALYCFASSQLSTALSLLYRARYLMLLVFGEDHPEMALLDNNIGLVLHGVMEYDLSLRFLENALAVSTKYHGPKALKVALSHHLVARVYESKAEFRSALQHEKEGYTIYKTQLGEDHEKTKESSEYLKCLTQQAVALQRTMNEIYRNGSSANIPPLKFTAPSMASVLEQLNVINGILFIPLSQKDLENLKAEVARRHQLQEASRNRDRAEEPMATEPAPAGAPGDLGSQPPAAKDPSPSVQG

Target | log2 fold change
CNDP2 (UniProt Q96KP4) | 0.03
CSNK1A1 (UniProt P48729) | -0.093
CNTN4 (UniProt Q8IWV2) | -0.03
CRLF3 (UniProt Q8IUI8) | 0.053
CDC123 (UniProt O75794) | -0.001
CPT1A (UniProt P50416) | 0.043
CERS2 (UniProt Q96G23) | -0.027
COQ7 (UniProt Q99807) | 0.113
CELF2 isoform 3 (UniProt O95319) | -0.107
COPS8 (UniProt Q99627) | -0.017
CBX1 (UniProt P83916) | -0.03
CDK5RAP3 isoform 4 (UniProt Q96JB5) | -0.017
CD53 (UniProt P19397) | 0.101
CCNK isoform 4 (UniProt O75909) | -0.014
COPS4 (UniProt Q9BT78) | -0.01
COASY isoform 2 (UniProt Q13057) | -0.052
CDKN2AIP (UniProt Q9NXV6) | -0.053
CDK6 (UniProt Q00534) | 0.062
CHCHD1 (UniProt Q96BP2) | -0.115
CLUH (UniProt O75153) | -0.001
CALCOCO2 isoform 4 (UniProt Q13137) | 0.026
COMT (UniProt P21964) | 0.04
